# Luc counter = counter-screen: inhibitors of Kinase-Glo firefly luciferase; Q27757; Kinase-Glo luciferase, ATP luminescence, 8 min; Potency, µM (doses to about 38.3 µM), without a hit: top-dose activity change, negative = inhibition, usual class: inhibitors; actives 0.28% (n = 200,000); also: % is scaled to controls: 0 for no effect and ±100 for the full control effect; nearly all actives have a fitted effect of over 60% in size
#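 Luminescence was the read-out, taken after 8-minute incubation at ambient temperature. Luciferase turned over luciferin with 10 uM ATP in imidazole pH 7.2 buffer containing KCl, MgCl2, Tween 20 and BSA.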
# NPC1 prom act = activates the NPC1 promoter | Huh7 NPC1 promoter luciferase reporter, 24 h | Potency, µM (series often up to 9.22 µM), for inactives: at the top dose activation, actives largely listed as activators | actives 2.4% (n = 320,000) | AID 485313; also: % of control where 0% means no effect; nearly all actives have a fitted effect of over 60% in size
#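 Compounds in DMSO were transferred onto Huh7 NPC1-luciferase reporter cells pre-incubated 2 h; after 24 h at 37 °C, Amplite reagent was dispensed and luminescence recorded 10 min later.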
# ELG1 genotox = inducers of genotoxicity in HEK293T ELG1-luciferase cells; HEK293T ELG1-luciferase reporter, luminescence, 16 h; Potency, µM (doses to about 46 µM), without a hit: top-dose activity change, positive = activation, actives largely listed as activators; actives 1.3% (n = 330,000); also: % of control where 0% means no effect; nearly all actives have a fitted effect of over 60% in size
#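 HEK293T cells expressing luciferase-tagged ELG1 were exposed to compound or DMSO vehicle for 16 hr at 37 °C and 5% CO2. Luciferase activity was then measured with ONE-Glo after 30 min at room temperature.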
# SMN2 splice up = enhancers of SMN2 splice variant expression; HEK293 SMN2-luciferase splicing reporter, luminescence, 30-36 h; Potency, µM (top dose mostly 46.1 µM), for inactives: at the top dose activity change, positive = activation, hits mostly activators; actives 2.8% (n = 210,000); AID 1458; also: % of control where 0% means no effect; nearly all actives have a fitted effect of over 55% in size
#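 HEK293 cells carry an SMN2 […]–luciferase reporter in which exon 7 inclusion puts luciferase in frame. Cells were plated 10-12 h before compound addition, then incubated 30-36 h at 37C. ONE-Glo luminescence was read; sodium butyrate at 4.5 mM final served as control.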
# Rab9 prom act = activates the Rab9 promoter | AID 485297 | Huh7 Rab9 promoter-luciferase reporter, luminescence, 24 h | actives 2.8% (n = 320,000) | Potency, µM (top dose mostly 9.22 µM), inactives show at the top dose activation, negative = inhibition, most hits filed as activators; also: % of control where 0% means no effect; nearly all actives have a fitted effect of over 60% in size
#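 Huh7 reporter line, Rab9 promoter upstream of luciferase. Compound exposure 24 h at 37 °C in reduced-serum medium with 10% FBS. Read-out: luminescence.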
# FLuc counter = firefly luciferase modulation, counter-screen for miR-21 project | AID 588342 | Potency, µM (doses to about 57.5 µM), for inactives: at the highest dose activity change, negative = inhibition, most hits filed as inhibitors | actives 6.9% (n = 360,000) | purified FLuc, Km substrates, luminescence inhibition | P08659;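 also: plate controls were vehicle for no effect and reference inhibitor for full effect; nearly all actives have a fitted effect of over 55% in size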
# Target sequence (P08659 whole entry, looked up): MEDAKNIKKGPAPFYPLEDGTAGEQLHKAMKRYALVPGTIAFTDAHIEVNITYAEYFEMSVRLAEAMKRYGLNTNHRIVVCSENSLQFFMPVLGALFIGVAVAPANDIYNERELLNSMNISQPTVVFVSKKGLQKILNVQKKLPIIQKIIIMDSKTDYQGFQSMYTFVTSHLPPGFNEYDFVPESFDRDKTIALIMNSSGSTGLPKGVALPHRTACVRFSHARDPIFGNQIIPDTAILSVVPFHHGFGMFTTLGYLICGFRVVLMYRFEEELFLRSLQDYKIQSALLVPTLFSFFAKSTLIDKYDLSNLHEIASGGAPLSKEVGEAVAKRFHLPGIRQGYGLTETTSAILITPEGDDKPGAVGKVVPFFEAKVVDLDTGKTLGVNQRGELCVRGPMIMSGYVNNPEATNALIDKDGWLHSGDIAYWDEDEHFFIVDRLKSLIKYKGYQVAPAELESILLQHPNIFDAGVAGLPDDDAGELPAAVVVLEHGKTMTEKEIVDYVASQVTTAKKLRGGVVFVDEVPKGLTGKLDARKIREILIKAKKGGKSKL
#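 Purified P. pyralis luciferase, 10 nM final, with Km-level 10 uM D-luciferin and 10 uM ATP in 50 mM Tris acetate pH 7.5, 10 mM Mg acetate, 0.01% Tween-20, 0.05% BSA; 6-point qHTS titration about 60 µM downward; luminescence read.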
# * marks the source's active call; other numbers are inactive results; ? = inconclusive; . = not tested or not shown; [ ] = dose if it differs, or a comment. Hits are enriched below; roughly 7.5% of the tested compounds scored in any of these assays. Calls follow the shape of the dose curve; as a rule, active = well fitted curve in the direction sought with a large enough effect; inconclusive = small, poorly fitted or top-dose-only effect, or another doubt; inactive = no such curve, though single readings can be large; an effect the other way counts as inactive or inconclusive. Potency is read from the fitted curve at half-maximal effect.
SMILES,Luc counter,NPC1 prom act,ELG1 genotox,SMN2 splice up,Rab9 prom act,FLuc counter
Cc1ccc(-n2nc3cc(C)c(NC(=S)NC(=O)/C=C/c4ccco4)cc3n2)cc1,-3%,-3%,8.2µM*,?,-9%,11µM*
Oc1ccccc1-c1cc(-c2ccccc2Cl)[nH]n1,3%,.,.,3.5µM*,.,0.67µM*
Cn1cccc1/C=N/NC(=O)c1cccs1,.,?,?,.,?,15µM*
C/C(=N\NC(=O)c1cc2c(s1)CCC(C)C2)c1ccncc1 (stereo not drawn),-1%,3%,8%,27%,13%,9.5µM*
COc1cccc(-c2noc(C3CCCN(C(=O)c4ccccc4OC)C3)n2)c1 (stereo not drawn),.,?,10%,.,30%,21µM*
CC1CCCC(NC(=O)c2ccc3c(SCC(=O)O)c4c(nc3c2)CCC4)C1C (stereo not drawn),.,0%,1%,.,-5%,17µM*
O=C(Nc1cccc(-c2cn3ccsc3n2)c1)c1ccccc1,-2%,14%,-8%,-7%,15%,11µM*
Cn1ncc2c(O/N=C(\N)c3ccc(C(C)(C)C)cc3)ncnc21,.,-43%,-22%,.,-41%,15µM*
CCC(=O)Nc1nc(C)c(-c2csc(Nc3cccc(C(=O)O)c3)n2)s1,0%,-1%,-5%,27%,-3%,11µM*
COC(=O)CCC(=O)Nc1ccc(N=Nc2ccccc2)cc1,0%,27%,?,?,?,21µM*
CCOc1ccccc1Nc1ncnc2c1cnn2-c1ccccc1,2%,-1%,-5%,-6%,0%,-13%
Cc1cc(/C=N/NC(=O)c2cccs2)c(C)n1-c1cnccn1,.,2µM*,7.3µM*,.,3.5µM*,4.8µM*
Cc1nc(NC(=O)C2CCCC2)sc1Cc1ccc2c(c1)OCO2,0%,16%,15%,?,?,17µM*
Cc1ccc(NC(=O)c2ccccc2O)cc1,-4%,2µM*,?,2.8µM*,0.63µM*,0.95µM*
Cc1ccc(C(=O)Nc2ccc(O)cc2C(=O)O)cc1C,-10%,2%,8%,-13%,-32%,3.4µM*
COc1ccccc1CNC(=O)CN1C(=O)NC2(CCC(C)CC2)C1=O (stereo not drawn),.,.,2%,.,.,.
COc1ccc2oc(=N)c(C(=O)Nc3ccc(C)cc3)cc2c1,.,23%,11%,.,?,?
Cc1cc(C)n(-c2nc3ccccc3nc2N2CCN(c3cccc(C(F)(F)F)c3)CC2)n1,.,.,.,3%,.,-2%
CC1=NN(c2ccc([N+](=O)[O-])cc2)C(=O)C1[N+](=O)[O-] (stereo not drawn),?,.,.,8%,.,.
Cc1ccc2c(c1)cc1c(=O)n(CC(=O)N3CCCCC3)nc(C)n12,.,.,.,-5%,.,-11%
COc1cc(/C=N/NC(=O)COc2ccc(C)cc2)ccc1OC(=O)c1cccs1,-3%,-2%,11%,-15%[1.84 µM],2%,11µM*
N#C/C(C(=O)N1CCCCC1)=C1\Nc2ccccc2S1,-2%,?,?,18µM*,2.8µM*,11µM*
Nc1nnc(SCC(=O)Nc2cccc(S(=O)(=O)N3CCOCC3)c2)s1,.,-4%,-1%,.,-6%,-12%
CCc1cc2c(=O)c(-c3nc4ccccc4n3C)coc2c(CN2CCCCC2C)c1O (stereo not drawn),.,-1%,-7%,.,-4%,1%
CCC1(c2ccc(Cl)cc2)NC(=O)N(CC(=O)NC2CCCCCC2)C1=O (stereo not drawn),.,0%,-1%,.,-8%,0%
SMILES,Luc counter,NPC1 prom act,ELG1 genotox,SMN2 splice up,Rab9 prom act,FLuc counter
Cc1cccc(OCC(=O)Nc2ccc(NC(=O)c3ccco3)cc2)c1,.,0%,8%,.,7%,-2%
CCC(=O)N1CCc2cc(CNS(=O)(=O)c3cc(OC)ccc3OC)ccc21,.,.,.,.,.,-1%
COc1ccc(CCC(=O)N(C)CC(=O)Nc2cc(C)ccc2C)cc1,1%,-3%,-2%,-3%,-4%,6%
O=C(CCn1c2c(c3ccccc31)CCCC2)NNC(=O)c1ccccc1C(=O)O,.,6%,-1%,.,-3%,27µM*
COC(=O)c1ccc(C2=NOC(C)(c3sc(-c4ccccc4)nc3C)C2)cc1 (stereo not drawn),.,2%,4%,.,0%,?
COC(=O)c1cc(S(=O)(=O)NCCN2CCOCC2)cn1C,.,3%,4%,.,1%,3%
N#CCN(CC#N)C(=O)C1c2ccccc2Oc2ccccc21,.,-4%,2%,.,2%,0%
CCCCOC(=O)c1ccc(NC(=O)c2ccoc2C)cc1,-2%,21%,21µM*,?,?,?
COc1ccc(NC(=O)c2oc3ccccc3c2NC(=O)C23CC4CC(CC(C4)C2)C3)cc1,.,.,.,-5%,.,-2%
Cc1csc(NC(=O)/C=C/c2ccc3c(c2)OCO3)n1,-6%,-1%,2.9µM*,13µM*,?,0.95µM*
C/C(CC/C(C)=N/O)=N/O,-1%[7.66 µM],.,.,-10%[9.22 µM],.,.
COc1ccc(CN2CC(C(=O)NCCCN3CCCC(C)C3)CC2=O)cc1 (stereo not drawn),.,0%,0%,.,0%,-1%
COC(=O)c1ccc(NC(=O)c2cc(-c3ccncc3)nc3ccccc23)cc1,.,0%,-2%,.,-1%,-6%
CCCCC(=O)N1CCCC(c2nc(-c3cccc(OC)c3)no2)C1 (stereo not drawn),-6%,?,14%,.,?,17µM*
Cc1cc(NC(=O)C(C)SCC(=O)N(C)Cc2ccccc2F)no1 (stereo not drawn),.,-2%,0%,.,-1%,4%
O=C(N/N=C/c1cccnc1)c1cccs1,.,3%,6%,.,18%,?

# Compound activity deposited in PubChem BioAssay by National Center for Advancing Translational Sciences (NCATS).
